Test results from the supplement of paper PMC10600219.
Where “and” joins values, the source holds several entries; their conditions need not be identical. Equal entries are not always repeated. The full ranking holds about 2,800 compounds; the median of “cell viability relative to vehicle” is about 1.1, and the lowest 2% start at about 0.19. The full list was thinned out, with the lowest values kept by preference.

Each molecule was assayed on NCI-H2228 parental (assay: cell viability relative to vehicle (fraction of vehicle); NCI-H2228 is an ALK-positive lung cancer line and DTP means drug-tolerant persister; higher = less growth inhibition). Settings: 100 nM; treatment time 6 days.
Method in brief: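 The 3114-agent TargetMol anti-cancer compound library was tested at 100 nM for 6 days on parental NCI-H2228 cells and on persister cells derived with 1000 nM of a targeted drug for 13 days. ATP readout by the CellTiter-Glo 3D Cell Viability Assay gave cell viability relative to DMSO vehicle-treated cells.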

How did the cell viability turn out when Nc1nc(F)nc2c1ncn2[C@@H]1O[C@H](CO)[C@@H](O)[C@@H]1O [Fludarabine] was run?
The cell viability was 1.12.

With Nc1nc(Cl)nc2c1ncn2[C@@H]1O[C@H](CO)[C@@H](O)[C@@H]1F [Clofarabine] as the molecule, how does the cell viability read?
The cell viability was 0.151.

For Nc1nc(Cl)nc2c1ncn2[C@H]1C[C@H](O)[C@@H](CO)O1 [Cladribine], which cell viability is on record?
Its cell viability is 0.201.

For NS(=O)(=O)Oc1ccc2c3c(c(=O)oc2c1)CCCCC3 [Irosustat], which cell viability is on record?
Its cell viability is 1.04.

For O=C(O)c1ccc(S(=O)(=O)NC2CCCCC2)cc1, which cell viability is on record?
Its cell viability is 0.986 and 1.12.

With CC(C)c1cc(C(=O)N2Cc3ccc(CN4CCN(C)CC4)cc3C2)c(O)cc1O [Onalespib] as the molecule, how does the cell viability read?
Its cell viability is 0.29.

For C[C@@H](Oc1cc(-n2cnc3ccc(CN4CCN(C)CC4)cc32)sc1C(N)=O)c1ccccc1C(F)(F)F, which cell viability is on record?
The cell viability was 0.156.

Which cell viability does the source give for COc1ccc(CC(C)(C)NC[C@H](O)c2cc(O)cc3c2OCC(=O)N3)cc1 [Olodaterol] here?
Its cell viability is 0.923.

Cc1ccc(/C=C2\CNC/C(=C\c3ccc(C)cc3)C2=O)cc1 was tested. Which cell viability did it give?
The cell viability was 1.06.

For c1ccc(CNc2ccccc2)cc1 [N-Phenylbenzylamine], which cell viability is on record?
Its cell viability is 1.16.

For Cc1cc(O)c(-c2ccc(C(C)CN)cc2)c2c1[nH]c(=O)c1sccc12 (stereo unspecified), which cell viability is on record?
The cell viability was 0.116.

How did the cell viability turn out when COC(=O)c1ccc(O)c(OC)c1 [Methyl Vanillate] was run?
The cell viability was 1.18.

With COc1ccc(-c2ccc3ncc4c(c3c2)n(-c2ccc(N3CCNCC3)c(C(F)(F)F)c2)c(=O)n4C)cn1 as the molecule, how does the cell viability read?
The cell viability was 0.172.

For CCC(=O)N1CCN(c2ccc(-n3c(=O)ccc4cnc5ccc(-c6cnc7ccccc7c6)cc5c43)cc2C(F)(F)F)CC1 [Torin 1], which cell viability is on record?
The cell viability was 0.306.

With Cn1c(=O)n(-c2ccc(C(C)(C)C#N)cc2)c2c3cc(-c4cnc5ccccc5c4)ccc3ncc21 [Dactolisib] as the molecule, how does the cell viability read?
Its cell viability is 0.258.

Which cell viability does the source give for NC(=O)c1ccc2nc(-c3ccc(Oc4ccc(Cl)cc4)cc3)[nH]c2c1 here?
The cell viability was 0.996.

Nc1ccc(Cl)cc1C(=O)O [2-Amino-5-chlorobenzoic acid] was tested. Which cell viability did it give?
Its cell viability is 1.16.

How did the cell viability turn out when Cc1cc(Nc2cc(N3CCN(C)CC3)nc(Sc3ccc(NC(=O)C4CC4)cc3)n2)n[nH]1 [Tozasertib] was run?
Its cell viability is 0.158.

For Cc1nc(Nc2ncc(C(=O)Nc3c(C)cccc3Cl)s2)cc(N2CCN(CCO)CC2)n1 [Dasatinib], which cell viability is on record?
The cell viability was 0.872.

With Cc1nc(Nc2ncc(C(=O)Nc3c(C)cccc3Cl)s2)cc(N2CCN(CCO)CC2)n1 [Dasatinib monohydrate] as the molecule, how does the cell viability read?
Its cell viability is 0.77.

For Cc1cc(Nc2cc(N3CCN(C)CC3)nc(/C=C/c3ccccc3)n2)n[nH]1, which cell viability is on record?
The cell viability was 0.803.

How did the cell viability turn out when O=C(O)c1ccc(CN2C[C@@H]3C[C@H]2CN3Cc2ccc(Oc3ccc(-c4ncco4)cc3)cc2)cc1 [Acebilustat] was run?
Its cell viability is 1.05.

For CN1C(=O)C(C)(C)Oc2c(-c3cn(C)c(=O)c4[nH]ccc34)cc(S(C)(=O)=O)cc21, which cell viability is on record?
Its cell viability is 0.935.

C(=N\NC1=NCCN1)/c1c2ccccc2c(/C=N/NC2=NCCN2)c2ccccc12 [Bisantrene] was tested. Which cell viability did it give?
The cell viability was 1.01.

For CC(C)=CCc1cc(-c2coc3cc(O)ccc3c2=O)ccc1O [Neobavaisoflavone], which cell viability is on record?
Its cell viability is 1.17.

With CC(=O)NCCC(=O)O as the molecule, how does the cell viability read?
The cell viability was 0.856.

COc1cc(/C=C2/SC(=S)NC2=O)ccc1OCC(=O)O was tested. Which cell viability did it give?
Its cell viability is 1.1.

CCOc1cc(C(=O)N2CCC(N3CCN(C)CC3)CC2)ccc1Nc1ncc2c(n1)N(C1CCCC1)c1ccccc1C(=O)N2C was tested. Which cell viability did it give?
Its cell viability is 1.23.

How did the cell viability turn out when COc1cc(C(=O)NC2CCN(C)CC2)ccc1Nc1ncc2c(n1)N(C1CCCC1)CC(F)(F)C(=O)N2C was run?
The cell viability was 0.171.

CC[C@@H]1C(=O)N(C)c2cnc(Nc3ccc(C(=O)NC4CCN(C)CC4)cc3OC)nc2N1C1CCCC1 was tested. Which cell viability did it give?
The cell viability was 0.167.

How did the cell viability turn out when CCOc1cc(N2CCC(O)CC2)ccc1Nc1ncc2c(n1)N(C1CCCC1)CCC(=O)N2C was run?
The cell viability was 1.15.

For CC[C@@H]1C(=O)N(C)c2cnc(Nc3ccc(C(=O)N[C@H]4CC[C@H](N5CCN(CC6CC6)CC5)CC4)cc3OC)nc2N1C(C)C [Volasertib], which cell viability is on record?
The cell viability was 0.192.

COc1cc(C(=O)N2CCC(N3CCN(C)CC3)CC2)ccc1Nc1ncc2c(n1)N(C)c1ccccc1C(=O)N2C was tested. Which cell viability did it give?
Its cell viability is 1.11.

How did the cell viability turn out when FC(F)(F)c1ccccc1-c1nc(NCc2cccs2)c2ccccc2n1 was run?
The cell viability was 1.04.

Which cell viability does the source give for CC(CCc1ccccn1)(CCc1ccccn1)C(=O)c1ccccc1 [JAK2 Inhibitor V] here?
Its cell viability is 1.08.

For COc1cc2ncnc(Nc3ccc(Oc4ccccc4)cc3C)c2cc1OC, which cell viability is on record?
The cell viability was 0.96.

CCc1ccc(-c2nc(CSCC(=O)NCCc3ccccc3)c(C)o2)cc1 was tested. Which cell viability did it give?
Its cell viability is 1.1.

With COc1cc(N(C)C)cc(CN(C)CCc2ccc([N+](=O)[O-])cc2)c1O [CDC25 Phosphatase Inhibitor I] as the molecule, how does the cell viability read?
The cell viability was 1.05.

Which cell viability does the source give for O=C(O[C@@H]1Cc2c(O)cc(O)cc2O[C@H]1c1cc(O)c(O)c(O)c1)c1cc(O)c(O)c(O)c1 [(-)-Gallocatechin gallate] here?
The cell viability was 1.07.

With O=C1NCCSc2c1sc1ccc(O)cc21 as the molecule, how does the cell viability read?
Its cell viability is 1.05.

How did the cell viability turn out when Cc1csc(-c2nnc(Nc3ccc(Oc4ncccc4-c4ccnc(N)n4)cc3)c3ccccc23)c1 was run?
The cell viability was 0.143.

With C[C@@H]1CCCCCCCCCCCCC(=O)C1 [Muscone] as the molecule, how does the cell viability read?
Its cell viability is 1.13.

Which cell viability does the source give for CC(=O)NC(Cc1ccccc1)C(=O)O (stereo unspecified) [Afalanine] here?
Its cell viability is 1.04.

For CC(NC(=O)C(Cc1ccccc1)NC(=O)OCc1ccccc1)C(=O)CF (stereo unspecified), which cell viability is on record?
The cell viability was 1.1.

COC[C@H](NC(=O)c1cnc(C)s1)C(=O)N[C@@H](COC)C(=O)N[C@@H](Cc1ccccc1)C(=O)[C@@]1(C)CO1 [Oprozomib] was tested. Which cell viability did it give?
Its cell viability is 0.176.

Cn1c(=O)c(Oc2ccc(F)cc2F)cc2cnc(NC(CCO)CCO)nc21 [Pamapimod] was tested. Which cell viability did it give?
The cell viability was 1.05.

C[C@@H]1CC[C@@]2(NC1)O[C@H]1C[C@H]3[C@@H]4CC=C5C[C@@H](O[C@@H]6O[C@H](CO)[C@H](O)[C@H](O[C@@H]7O[C@H](CO)[C@@H](O)[C@H](O)[C@H]7O)[C@H]6O[C@@H]6O[C@@H](C)[C@H](O)[C@@H](O)[C@H]6O)CC[C@]5(C)[C@H]4CC[C@]3(C)[C@H]1[C@@H]2C [Solasonine] was tested. Which cell viability did it give?
The cell viability was 1.1.

How did the cell viability turn out when Cn1cc(-c2cc3c(N4CCN(c5ncc([C@@](C)(N)c6ccc(F)cc6)cn5)CC4)ncnn3c2)cn1 [Avapritinib] was run?
The cell viability was 0.846.

For CC(C)C[C@H](NC(=O)CNC(=O)c1cc(Cl)ccc1Cl)B(O)O [Ixazomib], which cell viability is on record?
The cell viability was 0.121.

How did the cell viability turn out when CCCC(C)NC(=O)c1ccc(Cl)c(Cl)c1 (stereo unspecified) was run?
The cell viability was 1.06.

How did the cell viability turn out when C[C@H](NC(=O)CNC(=O)c1cccc(Cl)c1)c1ccccc1 was run?
The cell viability was 1.09.

Which cell viability does the source give for CC(C)C[C@H](NC(=O)CNC(=O)c1cc(Cl)ccc1Cl)B1OC(=O)C(CC(=O)O)(CC(=O)O)O1 here?
The cell viability was 0.106.

CCNC(=O)Nc1ccc(-c2nc(N3CCOC[C@@H]3C)c3c(n2)C(C)(C)S(=O)(=O)C3)cc1 was tested. Which cell viability did it give?
The cell viability was 0.547.

With CCn1nc(C2CCN(C(=O)CCO)CC2)nc1-c1cnc(N)c(-c2nnc(C(C)(C)C)o2)n1 as the molecule, how does the cell viability read?
Its cell viability is 1.04.

COc1cc(OCc2cccc(-c3ccccc3)c2C)cc(OC)c1CN1CCCC[C@H]1C(=O)O [PD-1/PD-L1 inhibitor 1] was tested. Which cell viability did it give?
Its cell viability is 1.09.

Nc1n[nH]c2cc(-c3ccc(=O)n(Cc4cccc(Cl)c4)c3)ccc12 was tested. Which cell viability did it give?
Its cell viability is 1.

For Cc1cc(-n2cccc2)c(S(C)(=O)=O)cc1C(=O)N=C(N)N [Eniporide], which cell viability is on record?
The cell viability was 1.24.

Nc1nccc(Oc2ccc3c(C(=O)Nc4cccc(C(F)(F)F)c4)cccc3c2)n1 was tested. Which cell viability did it give?
Its cell viability is 1.15.

How did the cell viability turn out when C=C1CCC[C@]2(C)C[C@]3(O)OC(=O)C(C)=C3C[C@@H]12 [Atractylenolide III] was run?
The cell viability was 1.1.

With COc1nccnc1NS(=O)(=O)c1ccc(NC(=O)/C=C/c2ccc([N+](=O)[O-])s2)cc1 [Necrosulfonamide] as the molecule, how does the cell viability read?
The cell viability was 1.13.

With O=C(COCC(=O)N1CCN(C(c2ccccc2)c2ccccc2)CC1)Nc1ccc(Cl)cc1C(=O)O [TM5275 sodium] as the molecule, how does the cell viability read?
Its cell viability is 0.996.

Which cell viability does the source give for NCCC(=O)O [beta-Alanine] here?
The cell viability was 1.24.

CC(C)S(=O)(=O)c1ccc2nccc(Nc3ccc4scnc4c3)c2c1 was tested. Which cell viability did it give?
Its cell viability is 1.08.

Which cell viability does the source give for Nc1nc(=O)c2c([nH]1)NC[C@H](CNc1ccc(C(=O)N[C@@H](CCC(=O)O)C(=O)O)cc1)N2C=O [Calcium Levofolinate] here?
The cell viability was 1.15.

Nc1nc2[nH]cc(CCc3ccc(C(=O)N[C@@H](CCC(=O)O)C(=O)O)cc3)c2c(=O)[nH]1 [Pemetrexed Disodium Hydrate] was tested. Which cell viability did it give?
The cell viability was 0.187.

Cc1ccc2nc(N)[nH]c(=O)c2c1Sc1ccncc1 [Nolatrexed] was tested. Which cell viability did it give?
Its cell viability is 1.04.

Which cell viability does the source give for COc1c2c(cc3c1-c1c(cc4c(c1OC)OCO4)C[C@H](C)[C@H](C)C3)OCO2 [Schisandrin C] here?
The cell viability was 0.951.

With N#CC(=Cc1cc(Cl)cc(Cl)c1)c1cccnc1 as the molecule, how does the cell viability read?
The cell viability was 1.14.

CCN(CC)CCOc1ccc(Nc2nc(-c3ccccc3NC(=O)CCN3CCN(C)CC3)nc3ccccc23)cc1 was tested. Which cell viability did it give?
Its cell viability is 1.15.

How did the cell viability turn out when CC(C)Oc1ccc(C(=O)N[C@H](CNC(=O)CN(C)C)Cc2ccc(-c3cn4cccc([C@H](C)O)c4n3)cc2)cc1Cl was run?
The cell viability was 0.15.

COc1ccc(-c2cc(=O)c3c(O)cc(O[C@@H]4O[C@H](CO[C@@H]5O[C@@H](C)[C@H](O)[C@@H](O)[C@H]5O)[C@@H](O)[C@H](O)[C@H]4O)cc3o2)cc1 [Linarin] was tested. Which cell viability did it give?
Its cell viability is 1.02.

NC(=O)c1[nH]cnc1N [4-Amino-5-imidazolecarboxamide] was tested. Which cell viability did it give?
Its cell viability is 1.23.

Which cell viability does the source give for CCn1cc(-c2cccc(C(F)(F)F)c2)c2sc(C(=N)NC3CCS(=O)(=O)CC3)cc2c1=O here?
Its cell viability is 1.1.

With COc1ccc(C[C@H](NC(=O)[C@H](C)NC(=O)CN2CCOCC2)C(=O)N[C@@H](Cc2ccccc2)C(=O)C2(C)CO2)cc1 (stereo in doubt) as the molecule, how does the cell viability read?
Its cell viability is 0.878.

CC(C)C[C@H](NC(=O)[C@H](CCc1ccccc1)NC(=O)CN1CCOCC1)C(=O)N[C@@H](Cc1ccccc1)C(=O)N[C@@H](CC(C)C)C(=O)[C@@]1(C)CO1 [Carfilzomib] was tested. Which cell viability did it give?
Its cell viability is 0.0349.

CC(C)c1nc(CN(C)C(=O)N[C@@H](CCN2CCOCC2)C(=O)N[C@H](CC[C@H](Cc2ccccc2)NC(=O)OCc2cncs2)Cc2ccccc2)cs1 [Cobicistat] was tested. Which cell viability did it give?
Its cell viability is 1.14.
